Only some compounds are listed: those with a hit (about 6.6% of all), similar ones and a draw of the others.
KB-3-1 tox – KB-3-1 parental cell cytotoxicity; Potency, µM (doses to about 46.1 µM), actives largely listed as cytotoxic; KB-3-1 viability, CellTiter-Glo ATP luminescence, 72 h; AID 1347075; 400,000 compounds, 1.4% hits; note: % is set by controls: 0 for no effect and ±100 for the full control effect; nearly all actives have a fitted effect of over 60% in size
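Viability of parental KB-3-1 cells, measured by CellTiter-Glo luminescence, followed a 72 h incubation at 37 °C with pinned compounds in phenol-red-free DMEM containing 10% FBS.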
HT1080 IDH1KD tx – toxicity to HT-1080 IDH1 knockdown cells (counter line). HT-1080 IDH1 knockdown viability, ATP luminescence, 48 h. AID 686971. 360,000 compounds, 2% hits. Potency, µM (highest dose often 46.1 µM), without a hit: at the highest dose activity, negative = toxicity, hits mostly cytotoxic;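 note: 0% = DMSO wells and -100% = cell-free medium wells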
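CellTiter-Glo luminescence after 48 h compound exposure at 37 degrees C of IDH1-knockdown HT-1080 cells in 5% FBS RPMI. %Activity scaled between DMSO wells and cell-free media wells, with curves fitted and assigned curve classes.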
TGFb SMAD3 inh – blocks TGF-b signaling. HepG2 CAGA-GFP TGF-b/SMAD3 reporter, GFP fluorescence, 18 h; TGF-beta stimulated, 500 pg/mL final. Potency, µM (highest dose often 46.1 µM), for inactives: at the highest dose activity, negative = inhibition, actives largely listed as inhibitors. 410,000 compounds, 1.2% hits. AID 588855; note: % is set by controls: 0 for no effect and ±100 for the full control effect; nearly all actives have a fitted effect of over 65% in size
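GFP signal (ex488/em500-530) from TGF-beta-stimulated HEPG2 CAGA-GFP cells, 500 pg/mL final, 18 h at 37 degrees C in DMEM plus 1% FBS, normalized to unstimulated and DMSO-stimulated controls.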
HepG2 tox – kills HepG2 cells in TGF-b inhibitor counter-screen; HepG2 CAGA-GFP viability, ATP luminescence, 18 h; 410,000 compounds, 0.76% hits; Potency, µM (highest dose often 46.1 µM), inactives show at the top dose activity change, negative = cytotoxicity, hits mostly cytotoxic
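HepG2 CAGA-GFP cells (1000/well, DMEM with 1% FBS) received compound, then TGF-beta at 500 pg/mL final, and were incubated 18 hours at 37 degrees C. Viability was read by CellTiter-Glo luminescence. Media-only wells were set as complete cell-killing and DMSO as no toxicity.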
HT1080-NT tox – kills 2HG-producing HT-1080-NT fibrosarcoma cells; HT-1080-NT fibrosarcoma viability, CellTiter-Glo ATP luminescence, 48 h; Potency, µM (doses to about 46.1 µM), without a hit: at the top dose activity, negative = less viability, most hits filed as cytotoxic; 360,000 compounds, 1.6% hits;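 note: NT is the 2HG producing partner of a matched IDH1 knockdown line; 0% = DMSO-treated cells and -100% = media-only wells without cells; nearly all actives have a fitted effect of over 55% in size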
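Compounds were tested in concentration-response format on HT-1080-NT cells for 48 hours at 37 degrees C. Cell viability came from CellTiter-Glo luminescence; curves were classified by r2, response magnitude and activity.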
KB-V1 cytotox – kills drug-selected multidrug resistant KB-V1 cells. Potency, µM (series often up to 46.1 µM), most hits filed as cytotoxic. 400,000 compounds, 3.4% hits. KB-V1 MDR cells viability, CellTiter-Glo, 72 h; note: % is set by controls: 0 for no effect and ±100 for the full control effect; nearly all actives have a fitted effect of over 60% in size
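Cytotoxicity via CellTiter-Glo luminescence after 72 h compound exposure at 37 degrees C. Cells: drug-selected KB-V1 line, DMEM phenol-red free plus 10% FBS. Compounds tested at multiple concentrations; normalized data fitted to concentration-effect curves.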
* = called active by the depositor; i = inactive; u = inconclusive; x = no result shown; [ ] = remark or other dose. Calls come from the whole dose curve; as a rule, active = well fitted curve in the direction sought with a large enough effect; inconclusive = small, poorly fitted or top-dose-only effect, or another doubt; inactive = no such curve, though single readings can be large; an effect the other way counts as inactive or inconclusive. Potency is the fitted concentration of half-maximal effect.

SMILES	KB-3-1 tox	HT1080 IDH1KD tx	TGFb SMAD3 inh	HepG2 tox	HT1080-NT tox	KB-V1 cytotox
CC(C)OC(=O)c1cc2c(ccn2C)n1CC(=O)N(Cc1ccccc1)c1ccc(F)cc1	i	21µM*	u	-21%	u	i
CC(=O)Nc1ccc(N2C(C(C)=O)=NN(c3ccc(Cl)cc3)C2c2sccc2C)cc1 (configuration not stated)	i	7.9µM*	u	-30%	u	u
CCOC(=O)c1cc2c(=O)n3ccccc3nc2n(CCCOC)c1=NC(=O)c1c(-c2ccccc2Cl)noc1C	i	x	-21%	-7%	x	i
COc1cc(-c2nc3cnccn3c2Nc2ccc(C)cc2)ccc1O	i	16µM*	-27%	-35%	u	u
O=C(NCCO)c1ccc(-c2nnc(Nc3ccc(O)cc3)c3ccccc23)cc1	i	5%	-9%	-5%	2%	i
Cc1cc(C)c2[nH]c(=O)c(C(c3nnnn3CC3CCCO3)N3CCC(C)CC3)cc2c1 (configuration not stated)	i	8%	-6%	10%	4%	4.6µM*
CN1C(=O)/C(=C\C(=O)c2cccs2)c2ccccc21	u	u	u	-19%	10µM*	u
Oc1ccc(C[C@@H]2CNCCN2CCC23CC4CC(CC(C4)C2)C3)cc1	i	23µM*	u	-108%	u	i
O=C(Nc1ncc(Cc2ccccc2)s1)C1CCN(C(=O)c2ccco2)CC1	i	x	3%	-3%	x	i
Cc1nc2c(Br)cc(Br)cc2c(=O)n1-c1ccccc1NC1OCC(O)C(O)C1O (configuration not stated)	i	-14%	6%	1.6µM*	-3%	u
O=C(CCC1N=C2c3ccccc3N=C(SCc3ccc(Cl)cc3)N2C1=O)N1CCN(c2ccccc2)CC1 (configuration not stated)	i	x	-4%	-1%	x	i
Cc1cccc(NC(=O)c2oc3ccc(S(=O)(=O)N4CCC5(CC4)OCCO5)cc3c2C)c1C	x	x	-16%	-15%	x	x
COC(=O)c1cc2oc3ccccc3c2n1Cc1ccccc1Cl	x	x	x	1%	x	x
CC(C)NCC(O)(c1ccc(Cl)cc1)c1ccc(Cl)cc1	i	-16%	u	-43%	-17%	i
COc1ccc(S(=O)(=O)N2CCC(C(=O)NCCc3ccccc3)CC2)cc1OC	i	u	u	-28%	-2%[9.24 µM]	i
CCOc1cc(CNCCCN2CCOCC2)cc(Br)c1OCc1ccccc1Cl	u	8.2µM*	14µM*	-93%	7.3µM*	u
COc1ccc(/C=C/C(=O)NC2CCCCCCC2)cc1S(=O)(=O)N1CCOCC1	u	u	u	-18%	u	23µM*
NC(c1csc(Nc2cnccn2)n1)C1CCCCC1 (configuration not stated)	i	10%	5%	-21%	-1%	i
CCOc1ccc(N(CC)S(=O)(=O)N2CCCC(C(=O)NCCc3ccccc3OC)C2)cc1 (configuration not stated)	i	x	u	-27%	x	i
Cc1cccc2c(N)c3c(nc12)CCCC3 (tested in a mixture with another compound)	i	-4%	-27%	-24%	3%	i
Cc1cccc(C)c1-n1nnnc1SCc1nc(N)nc(N(C)C)n1	i	u	5.6µM*	-61%	u	i
O=C(COc1ccc([N+](=O)[O-])cc1)N1CCC(c2nc3ccccc3s2)CC1	u	x	u	-33%	x	u
